Structures are written as SMILES. This is part of a sample that, as a whole, favours compounds with a hit. Of some 83,000 tested, about 20% had one in any assay.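 Method: cells in 96-well plates; compound added at one concentration; 48 h incubation; percent growth measured; values under 10 scored active.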 Unmarked numbers belong to inactive results. Active and inactive are the calls of the source.

Some test systems named below: NCI-H23 lung; NCI-H226 lung; NCI-H322M lung; HOP-62 NSCLC; NCI-H460 lung; HOP-92 NSCLC; NCI-H522 lung; A549/ATCC NSCLC; 786-0 renal; COLO 205 colon.
What all share (assay): NCI-60 one-dose screen, 48 h (100 = growth as untreated, 0 = no growth, -100 = all killed)
Holding throughout (settings): 10 µM unless noted

In the case of `CC[C@@H]1C(=O)N(C)c2cnc(Nc3ccc(C(=O)NC4CCN(C)CC4)cc3OC)nc2N1C1CCCC1`, the growth in the assay with NCI-H23 lung was 8.04% (active); in the assay with NCI-H226 lung, 52.6%; in the assay on NCI-H322M lung, 24.9%; in the assay with HOP-62 NSCLC, -20.1% (active); in the assay with NCI-H460 lung, 8.51% (active); in the assay on HOP-92 NSCLC it was 7.59% (active). Moreover, the growth is -14.4% (active) with NCI-H522 lung, 3.29% (active) in the assay on A549/ATCC NSCLC, 8.26% (active) in the assay on 786-0 renal and -54% (active) with COLO 205 colon.
Turning to `Cn1cc(-c2[nH]c3cc(NC(=O)[C@H](N)C4CCCCC4)cc4c3c2C=NNC4=O)cn1`, the growth in the assay on NCI-H23 lung was -12.7% (active); in the assay on NCI-H226 lung it was 26.1%; with NCI-H322M lung, 16.1%; in the assay on HOP-62 NSCLC it was -11.3% (active); in the assay with NCI-H460 lung, 11.6%; with HOP-92 NSCLC it was -25.2% (active). In addition, the growth in the assay with NCI-H522 lung was -66% (active); in the assay on A549/ATCC NSCLC it was 14%; with 786-0 renal it was -18.9% (active); in the assay with COLO 205 colon, -78.4% (active).
`Cc1cc(Nc2ncc(Cl)c(Nc3ccccc3S(=O)(=O)C(C)C)n2)c(OC(C)C)cc1C1CCNCC1`: the growth in the assay with NCI-H23 lung is -86.5% (active); in the assay on NCI-H226 lung, -64.8% (active); in the assay on NCI-H322M lung it was -93.9% (active); in the assay on HOP-62 NSCLC it was -94.5% (active); in the assay on NCI-H460 lung it was -86.5% (active); with HOP-92 NSCLC it was -92.3% (active). In addition, the growth was -89.3% (active) in the assay with NCI-H522 lung, -99.8% (active) in the assay with A549/ATCC NSCLC, -91.2% (active) in the assay on 786-0 renal and -88.2% (active) in the assay with COLO 205 colon.
With `COc1ccc(COc2cc3oc(=O)c4cc(C(C)O)ccc4c3cc2OC)cc1` (stereo not given), the growth is 70.8% in the assay on NCI-H23 lung; 55.4% in the assay on NCI-H226 lung; 83.8% with NCI-H322M lung; 36.9% with HOP-62 NSCLC; 58.4% in the assay with NCI-H460 lung; 55.2% in the assay with HOP-92 NSCLC. The growth is 35.1% with NCI-H522 lung, 48.6% in the assay with A549/ATCC NSCLC, 62.4% in the assay on 786-0 renal and 49.3% with COLO 205 colon.
As to `COc1cccc2cc(-c3nc(C4CCC(C(=O)O)CC4)n4ncnc(N)c34)[nH]c12` (stereo not given), the growth with NCI-H23 lung is 7.94% (active); with NCI-H226 lung, 7.69% (active); in the assay with NCI-H322M lung, 9.76% (active); with HOP-62 NSCLC, -10% (active); in the assay on NCI-H460 lung, 11.1%; in the assay with HOP-92 NSCLC, -14.5% (active). Further, the growth in the assay with NCI-H522 lung is -1.72% (active); with A549/ATCC NSCLC, 5.25% (active); with 786-0 renal, -5.64% (active); with COLO 205 colon, 1.83% (active).
Turning to `O=C1C=CC2(NN=C(c3ccccc3)N2c2cccc(Cl)c2)C(Cl)=C1` (stereo not given), the growth is 85.9% with NCI-H23 lung; 86.5% in the assay on NCI-H226 lung; 82.6% in the assay with NCI-H322M lung; 63.8% in the assay on HOP-62 NSCLC; 91.8% with NCI-H460 lung; 84.5% in the assay with HOP-92 NSCLC. The growth in the assay on NCI-H522 lung is 36.6%; in the assay with A549/ATCC NSCLC, 80.1%; in the assay on 786-0 renal it was 98%; in the assay on COLO 205 colon, 103%.
Turning to `CCN(CC)CCNC(=O)c1c(C)[nH]c(/C=C2\C(=O)Nc3ccc(F)cc32)c1C`, the growth was 21.4% in the assay on NCI-H23 lung; 51.1% in the assay with NCI-H226 lung; 31.4% in the assay on NCI-H322M lung; 26% in the assay on HOP-62 NSCLC; 1.9% (active) with NCI-H460 lung; 30.3% in the assay on HOP-92 NSCLC. For the same molecule, the growth with NCI-H522 lung was -46% (active); in the assay with A549/ATCC NSCLC, 0.0489% (active); with 786-0 renal it was -63.8% (active); in the assay on COLO 205 colon, -80.3% (active).
In the case of `Cn1cnc2c(F)c(Nc3ccc(Br)cc3F)c(C(=O)NOCCO)cc21`, the growth is 22% in the assay on NCI-H23 lung; 56.6% in the assay on NCI-H226 lung; 18.9% in the assay with NCI-H322M lung; 32.7% in the assay with HOP-62 NSCLC; 62.6% in the assay on NCI-H460 lung; -4.91% (active) in the assay with HOP-92 NSCLC. In addition, the growth was 60.9% with NCI-H522 lung, 30.9% in the assay on A549/ATCC NSCLC, 67.4% in the assay on 786-0 renal and -2.54% (active) with COLO 205 colon.
As for `COc1ccc(-c2ccc3ncc4c(c3c2)n(-c2ccc(N3CCNCC3)c(C(F)(F)F)c2)c(=O)n4C)cn1`, the growth was -71.6% (active) with NCI-H23 lung; -66.4% (active) in the assay with NCI-H226 lung; -89.6% (active) with NCI-H322M lung; -72% (active) in the assay with HOP-62 NSCLC; -82.9% (active) with NCI-H460 lung; -83.2% (active) in the assay on HOP-92 NSCLC. For the same molecule, the growth was -61.7% (active) in the assay on NCI-H522 lung, -83.2% (active) in the assay with A549/ATCC NSCLC, -81.1% (active) in the assay with 786-0 renal and -73.9% (active) in the assay with COLO 205 colon.
With `NC[C@@](O)(c1ccc(Cl)cc1)c1ccc(-c2cn[nH]c2)cc1`, the growth is 27.4% with NCI-H23 lung; 43.9% with NCI-H226 lung; 10.3% in the assay with NCI-H322M lung; 15.2% with HOP-62 NSCLC; 23.1% in the assay with NCI-H460 lung; -1.15% (active) in the assay on HOP-92 NSCLC. Further, the growth in the assay with NCI-H522 lung is 17.7%; in the assay with A549/ATCC NSCLC, 18.3%; in the assay on 786-0 renal it was 6.12% (active); in the assay on COLO 205 colon, -22.8% (active).
With `Cc1cc2c(-c3nc4ccccn4c3NC34CC5CC(CC(C5)C3)C4)c(O)c(O)cc2c(O)c1-c1c(C)cc2c(-c3nc4ccccn4c3NC34CC5CC(CC(C5)C3)C4)c(O)c(O)cc2c1O`, the growth was -1.87% (active) in the assay on NCI-H23 lung; 12.7% in the assay on NCI-H226 lung; 30.2% with NCI-H322M lung; 1.34% (active) with HOP-62 NSCLC; 5.53% (active) in the assay with NCI-H460 lung; -9.41% (active) with HOP-92 NSCLC. Besides, the growth is -5.03% (active) in the assay on NCI-H522 lung, 2.96% (active) with A549/ATCC NSCLC, -12% (active) in the assay with 786-0 renal and 6.77% (active) in the assay with COLO 205 colon.
Turning to `Oc1ccc(/C=N/Nc2nnc(N/N=C/c3ccc(O)cc3O)c3ccccc23)c(O)c1`, the growth is -58.7% (active) with NCI-H23 lung; -39.5% (active) with NCI-H226 lung; -0.934% (active) in the assay with NCI-H322M lung; -31.6% (active) in the assay with HOP-62 NSCLC; -34.1% (active) with NCI-H460 lung; -35.8% (active) with HOP-92 NSCLC. Besides, the growth in the assay on NCI-H522 lung is -45.4% (active); in the assay with A549/ATCC NSCLC, -58% (active); in the assay with 786-0 renal, -3.79% (active); in the assay on COLO 205 colon, -23.8% (active).
In the case of `C=CC[n+]1c(/C=C2\Sc3ccccc3N2C)sc(-c2ccccc2)c1-c1ccccc1`, the growth was 0.426% (active) with NCI-H23 lung; 10.3% with NCI-H226 lung; 24.2% with NCI-H322M lung; 17.8% in the assay on HOP-62 NSCLC; 8.83% (active) in the assay with NCI-H460 lung; -12.5% (active) in the assay with HOP-92 NSCLC. The growth with NCI-H522 lung was -7.57% (active); in the assay on A549/ATCC NSCLC it was 14.2%; with 786-0 renal, 16.8%; with COLO 205 colon it was -30.2% (active).
